According to the supplement of paper PMC10849652:
About 7,900 targets were measured; listed, in parts, are those with a hit and a random draw of the rest. About 0.6% of all pairs of compound and target were hits. Unmarked numbers belong to inactive results.

Tests used:
Assay in all cases: log2 fold change, soluble protein after heating vs DMSO (PISA); higher = thermal stabilisation; K562 cells, 10 uM, 30 min; active = over 0.2 and 3.5 SD of the protein, either way, in both replicates (recomputed)
[1] = compound: Cc1cccc(CC(=O)N2CCc3c2ccc(-c2cn(C)c4ncnc(N)c24)c3F)n1
Outline: (§1)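 Values are thermal stability changes relative to control samples and are taken from duplicates. They are stated as log2 fold changes. Before quantification by TMTpro 16plex LC-MS/MS with equalised channel sums, K562 cells at 2×10^6 cells/mL were treated with 10 μM compound for 30 min, heated in aliquots for 3 min across 48°C-58°C, pooled, extracted in PBS with 0.5% NP-40 at 4°C, and centrifuged at 21,000xg for 90 min to give the soluble supernatant.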

nilotinib = compound: Cc1cn(-c2cc(NC(=O)c3ccc(C)c(Nc4nccc(-c5cccnc5)n4)c3)cc(C(F)(F)F)c2)cn1 [nilotinib]
Outline: as §1

[2] = compound: Cc1nc(Nc2n[nH]c3c2CN(C(=O)N[C@H](CN(C)C)c2ccccc2)C3(C)C)c2sccc2n1
Outline: as §1

[3] = compound: Cc1ncc(-c2ccnc(Nc3ccc(S(C)(=O)=O)cc3)n2)n1C(C)C
Outline: as §1

[4] = compound: Cn1cc(-c2ccc3c(c2)CCN3C(=O)Cc2cccc(C(F)(F)F)c2)c2c(N)ncnc21
Outline: as §1

[5] = compound: Cn1cc(-c2ccc3nnc(C(F)(F)c4ccc5ncccc5c4)n3n2)cn1
Outline: as §1

tipifarnib = compound: Cn1cncc1[C@@](N)(c1ccc(Cl)cc1)c1ccc2c(c1)c(-c1cccc(Cl)c1)cc(=O)n2C [tipifarnib]
Outline: as §1

mubritinib = compound: FC(F)(F)c1ccc(/C=C/c2nc(COc3ccc(CCCCn4ccnn4)cc3)co2)cc1 [mubritinib]
Outline: as §1

[6] = compound: NC(=O)Nc1cc(-c2cccc(F)c2)sc1C(=O)N[C@H]1CCCNC1
Outline: as §1

[7] = compound: NC(=O)c1cnc(N[C@@H]2CCCC[C@@H]2N)nc1Nc1cccc(-n2nccn2)c1
Outline: as §1

[8] = compound: NC1(c2ccc(-c3nc4ccn5c(=O)[nH]nc5c4cc3-c3ccccc3)cc2)CCC1
Outline: as §1

[9] = compound: NCC(=O)Nc1ccc(-n2nc(C(F)(F)F)cc2-c2ccc3c(ccc4ccccc43)c2)cc1
Outline: as §1

entinostat = compound: Nc1ccccc1NC(=O)c1ccc(CNC(=O)OCc2cccnc2)cc1 [entinostat]
Outline: as §1

vorinostat = compound: O=C(CCCCCCC(=O)Nc1ccccc1)NO [vorinostat]
Outline: as §1

citarinostat = compound: O=C(CCCCCCNC(=O)c1cnc(N(c2ccccc2)c2ccccc2Cl)nc1)NO [citarinostat]
Outline: as §1

silmitasertib = compound: O=C(O)c1ccc2c(c1)nc(Nc1cccc(Cl)c1)c1ccncc12 [silmitasertib]
Outline: as §1

[10] = compound: O=C1NC(=O)C(c2cnc3ccccn23)=C1c1cn2c3c(cc(F)cc13)CN(C(=O)N1CCCCC1)CC2
Outline: as §1

[11] = compound: c1cc(OCCN2CCCCC2)cc(-c2n[nH]c3ccc(-c4nnc[nH]4)cc23)c1
Outline: as §1

dasatinib = compound: Cc1nc(Nc2ncc(C(=O)Nc3c(C)cccc3Cl)s2)cc(N2CCN(CCO)CC2)n1 [dasatinib]
Outline: as §1

bafetinib = compound: Cc1ccc(NC(=O)c2ccc(CN3CC[C@H](N(C)C)C3)c(C(F)(F)F)c2)cc1Nc1nccc(-c2cncnc2)n1 [bafetinib]
Outline: as §1

UniProt P51795, sequence (P51795 whole entry, looked up): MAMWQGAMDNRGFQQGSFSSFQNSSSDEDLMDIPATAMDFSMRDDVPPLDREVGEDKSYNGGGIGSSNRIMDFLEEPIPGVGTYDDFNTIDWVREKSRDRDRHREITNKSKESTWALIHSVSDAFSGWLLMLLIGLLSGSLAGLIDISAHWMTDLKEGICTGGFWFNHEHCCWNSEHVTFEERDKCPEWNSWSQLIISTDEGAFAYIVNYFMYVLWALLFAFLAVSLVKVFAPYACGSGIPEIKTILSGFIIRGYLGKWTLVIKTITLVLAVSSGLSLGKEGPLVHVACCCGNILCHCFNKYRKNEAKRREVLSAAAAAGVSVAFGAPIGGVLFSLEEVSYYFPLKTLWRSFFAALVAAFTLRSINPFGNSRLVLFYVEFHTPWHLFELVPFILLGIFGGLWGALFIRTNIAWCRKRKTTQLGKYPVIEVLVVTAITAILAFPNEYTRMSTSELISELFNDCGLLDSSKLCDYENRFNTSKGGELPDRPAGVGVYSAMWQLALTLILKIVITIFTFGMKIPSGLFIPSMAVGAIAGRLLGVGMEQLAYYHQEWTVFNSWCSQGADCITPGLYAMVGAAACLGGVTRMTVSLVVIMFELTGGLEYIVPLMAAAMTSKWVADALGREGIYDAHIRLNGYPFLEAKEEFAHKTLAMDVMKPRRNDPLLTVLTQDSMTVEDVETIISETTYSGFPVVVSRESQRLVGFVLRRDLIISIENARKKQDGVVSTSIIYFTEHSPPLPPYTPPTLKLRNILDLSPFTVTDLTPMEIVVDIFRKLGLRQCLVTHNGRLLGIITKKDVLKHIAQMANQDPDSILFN
UniProt Q9UK58, sequence (Q9UK58 whole entry, looked up): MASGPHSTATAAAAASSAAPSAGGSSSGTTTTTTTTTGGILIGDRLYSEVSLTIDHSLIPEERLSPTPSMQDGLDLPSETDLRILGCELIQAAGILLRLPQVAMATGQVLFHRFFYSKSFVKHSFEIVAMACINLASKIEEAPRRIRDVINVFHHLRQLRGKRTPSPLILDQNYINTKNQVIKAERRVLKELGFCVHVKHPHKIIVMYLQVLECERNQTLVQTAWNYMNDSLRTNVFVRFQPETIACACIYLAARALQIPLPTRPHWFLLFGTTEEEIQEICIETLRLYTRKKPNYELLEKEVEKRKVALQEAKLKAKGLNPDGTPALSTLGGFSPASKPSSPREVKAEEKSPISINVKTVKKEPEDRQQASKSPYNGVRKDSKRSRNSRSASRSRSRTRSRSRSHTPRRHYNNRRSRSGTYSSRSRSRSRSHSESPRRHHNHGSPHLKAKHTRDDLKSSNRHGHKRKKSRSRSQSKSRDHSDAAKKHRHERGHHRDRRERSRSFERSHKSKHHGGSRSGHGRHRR
UniProt Q5T655, sequence (Q5T655 whole entry, looked up): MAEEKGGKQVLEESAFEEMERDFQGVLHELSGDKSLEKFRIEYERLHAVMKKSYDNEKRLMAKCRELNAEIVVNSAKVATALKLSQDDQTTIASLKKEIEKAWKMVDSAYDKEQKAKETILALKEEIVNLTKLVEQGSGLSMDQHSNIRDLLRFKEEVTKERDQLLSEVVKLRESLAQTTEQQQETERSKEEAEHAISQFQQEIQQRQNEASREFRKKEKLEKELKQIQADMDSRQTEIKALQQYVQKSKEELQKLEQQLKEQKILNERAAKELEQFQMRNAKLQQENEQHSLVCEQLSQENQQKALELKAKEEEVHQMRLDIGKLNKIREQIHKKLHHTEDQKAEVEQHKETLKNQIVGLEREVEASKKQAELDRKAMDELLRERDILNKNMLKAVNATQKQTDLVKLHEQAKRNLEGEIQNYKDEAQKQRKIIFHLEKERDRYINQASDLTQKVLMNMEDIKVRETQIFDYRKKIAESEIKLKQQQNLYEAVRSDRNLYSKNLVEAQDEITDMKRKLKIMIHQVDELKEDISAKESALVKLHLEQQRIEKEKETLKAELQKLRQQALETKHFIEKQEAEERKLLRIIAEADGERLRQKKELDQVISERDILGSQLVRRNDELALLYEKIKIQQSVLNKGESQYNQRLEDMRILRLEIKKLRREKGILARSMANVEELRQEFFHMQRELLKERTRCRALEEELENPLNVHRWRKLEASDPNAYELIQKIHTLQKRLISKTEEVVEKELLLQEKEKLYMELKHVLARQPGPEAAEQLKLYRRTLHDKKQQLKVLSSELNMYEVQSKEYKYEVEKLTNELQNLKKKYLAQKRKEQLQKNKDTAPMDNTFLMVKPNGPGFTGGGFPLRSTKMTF
UniProt Q9BWU1, sequence (Q9BWU1 whole entry, looked up): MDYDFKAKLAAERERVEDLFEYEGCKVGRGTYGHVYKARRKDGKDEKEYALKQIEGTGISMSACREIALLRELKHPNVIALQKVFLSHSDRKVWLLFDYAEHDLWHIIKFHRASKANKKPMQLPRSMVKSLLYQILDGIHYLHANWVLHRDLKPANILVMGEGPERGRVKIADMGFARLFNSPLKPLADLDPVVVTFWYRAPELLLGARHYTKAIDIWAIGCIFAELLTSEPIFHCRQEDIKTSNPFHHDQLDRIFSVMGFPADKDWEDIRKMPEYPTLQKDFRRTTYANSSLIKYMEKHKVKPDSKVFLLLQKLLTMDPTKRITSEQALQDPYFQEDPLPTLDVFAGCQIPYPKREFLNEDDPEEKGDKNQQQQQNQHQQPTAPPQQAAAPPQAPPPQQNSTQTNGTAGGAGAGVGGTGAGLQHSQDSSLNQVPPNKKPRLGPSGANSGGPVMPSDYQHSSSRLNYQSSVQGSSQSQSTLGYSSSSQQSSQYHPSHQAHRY
UniProt Q9UJA2, sequence (Q9UJA2 whole entry, looked up): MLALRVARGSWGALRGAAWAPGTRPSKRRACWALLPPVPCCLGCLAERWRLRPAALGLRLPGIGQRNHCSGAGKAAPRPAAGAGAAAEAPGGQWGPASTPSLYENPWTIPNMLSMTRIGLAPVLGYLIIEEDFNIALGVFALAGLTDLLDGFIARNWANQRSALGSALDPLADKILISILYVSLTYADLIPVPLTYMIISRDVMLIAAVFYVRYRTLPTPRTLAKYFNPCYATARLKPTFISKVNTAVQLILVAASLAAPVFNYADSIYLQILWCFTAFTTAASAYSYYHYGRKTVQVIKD
UniProt Q96F85, sequence (Q96F85 whole entry, looked up): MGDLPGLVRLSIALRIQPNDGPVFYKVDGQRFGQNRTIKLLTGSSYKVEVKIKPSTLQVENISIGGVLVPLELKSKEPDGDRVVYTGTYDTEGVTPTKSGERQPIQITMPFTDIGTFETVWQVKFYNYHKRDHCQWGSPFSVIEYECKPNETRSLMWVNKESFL
UniProt Q14746, sequence (Q14746 whole entry, looked up): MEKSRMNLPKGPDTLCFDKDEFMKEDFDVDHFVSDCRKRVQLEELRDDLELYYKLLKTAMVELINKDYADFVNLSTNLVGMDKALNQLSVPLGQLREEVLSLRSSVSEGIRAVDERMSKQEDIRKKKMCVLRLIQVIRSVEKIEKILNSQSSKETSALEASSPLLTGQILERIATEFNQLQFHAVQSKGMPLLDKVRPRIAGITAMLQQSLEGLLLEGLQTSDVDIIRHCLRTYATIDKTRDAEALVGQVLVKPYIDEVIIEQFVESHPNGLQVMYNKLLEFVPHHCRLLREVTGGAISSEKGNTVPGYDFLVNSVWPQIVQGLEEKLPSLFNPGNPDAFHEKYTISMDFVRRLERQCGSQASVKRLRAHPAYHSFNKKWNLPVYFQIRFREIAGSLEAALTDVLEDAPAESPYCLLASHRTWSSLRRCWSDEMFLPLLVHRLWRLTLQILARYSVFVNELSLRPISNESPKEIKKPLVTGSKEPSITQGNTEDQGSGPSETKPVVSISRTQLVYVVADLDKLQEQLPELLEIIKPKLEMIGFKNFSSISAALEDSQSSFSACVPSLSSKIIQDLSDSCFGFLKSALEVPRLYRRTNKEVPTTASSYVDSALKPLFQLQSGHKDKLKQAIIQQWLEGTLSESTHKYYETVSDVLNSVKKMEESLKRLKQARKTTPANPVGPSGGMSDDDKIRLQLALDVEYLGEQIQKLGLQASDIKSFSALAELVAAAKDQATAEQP
UniProt P34810, sequence (P34810 whole entry, looked up): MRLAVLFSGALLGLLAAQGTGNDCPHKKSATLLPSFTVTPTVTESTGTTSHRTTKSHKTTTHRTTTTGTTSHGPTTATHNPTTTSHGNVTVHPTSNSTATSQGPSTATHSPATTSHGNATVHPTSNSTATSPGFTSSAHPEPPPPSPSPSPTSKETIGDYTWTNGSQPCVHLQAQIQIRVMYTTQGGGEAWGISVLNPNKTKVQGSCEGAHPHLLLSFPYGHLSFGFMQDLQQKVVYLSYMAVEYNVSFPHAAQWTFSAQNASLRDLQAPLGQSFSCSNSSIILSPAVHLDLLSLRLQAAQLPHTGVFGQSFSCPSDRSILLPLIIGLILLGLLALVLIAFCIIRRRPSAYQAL
UniProt P55211, sequence (P55211 whole entry, looked up): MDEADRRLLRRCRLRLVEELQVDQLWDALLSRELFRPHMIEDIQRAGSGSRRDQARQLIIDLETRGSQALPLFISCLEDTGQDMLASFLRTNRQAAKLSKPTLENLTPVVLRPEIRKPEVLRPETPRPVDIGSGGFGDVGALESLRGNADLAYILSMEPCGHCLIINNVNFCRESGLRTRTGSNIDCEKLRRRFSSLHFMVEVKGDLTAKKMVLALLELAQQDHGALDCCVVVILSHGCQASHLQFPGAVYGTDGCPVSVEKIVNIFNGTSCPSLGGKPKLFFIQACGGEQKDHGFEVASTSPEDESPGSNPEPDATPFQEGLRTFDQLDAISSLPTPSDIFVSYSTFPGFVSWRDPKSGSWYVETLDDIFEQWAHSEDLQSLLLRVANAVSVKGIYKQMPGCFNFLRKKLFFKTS
UniProt Q14061, sequence (Q14061 whole entry, looked up): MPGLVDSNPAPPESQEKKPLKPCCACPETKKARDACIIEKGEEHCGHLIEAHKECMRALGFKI
UniProt Q96GV9, sequence (Q96GV9 whole entry, looked up): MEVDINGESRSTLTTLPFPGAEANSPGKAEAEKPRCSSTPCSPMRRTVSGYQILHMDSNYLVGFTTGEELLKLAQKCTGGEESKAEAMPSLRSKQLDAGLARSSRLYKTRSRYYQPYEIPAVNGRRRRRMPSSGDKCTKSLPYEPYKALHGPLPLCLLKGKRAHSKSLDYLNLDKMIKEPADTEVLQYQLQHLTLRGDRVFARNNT

Target | log2 fold change [1] | log2 fold change (nilotinib) | log2 fold change [2] | log2 fold change [3] | log2 fold change [4] | log2 fold change [5] | log2 fold change (tipifarnib) | log2 fold change (mubritinib) | log2 fold change [6] | log2 fold change [7] | log2 fold change [8] | log2 fold change [9] | log2 fold change (entinostat) | log2 fold change (vorinostat) | log2 fold change (citarinostat) | log2 fold change (silmitasertib) | log2 fold change [10] | log2 fold change [11] | log2 fold change (dasatinib) | log2 fold change (bafetinib)
CDCA2 (UniProt Q69YH5) | -0.065 | 0.164 | -0.114 | 0.042 | 0.159 | -0.215 | 0.182 | -0.256 | -0.034 | -0.096 | -0.003 | 0.037 | -0.11 | 0 | -0.27 | 0.133 | 0.035 | 0.243 | – | –
CASP9 (UniProt P55211) | 0.037 | -0.013 | -0.136 | 0 | -0.276 | -0.004 | 0.003 | – | 0.059 | -0.234 | – | -0.111 | -0.098 | 0.045 | 0.05 | – | -0.057 | 0.054 | -0.075 | –
CS (UniProt F8VU34) | – | – | – | – | – | – | – | – | – | – | – | – | – | – | -0.298 | – | – | -0.393 | – | 0.044
C19orf54 (UniProt Q5BKX5) | 0.007 | – | – | – | 0.03 | 0.14 | 0.013 | – | 0.098 | 0.004 | – | 0.086 | -0.111 | -0.064 | -0.09 | – | -0.05 | -0.121 | -0.175 | –
CRTC2 (UniProt Q53ET0) | – | 0.038 | 0.01 | -0.094 | – | -0.081 | -0.092 | 0.022 | -0.814 (active) | -0.001 | -0.13 | 0.038 | 0.004 | – | -0.099 | 0.092 | -0.125 | -0.143 | – | -0.035
CREB3L2 (UniProt Q70SY1) | – | 0.091 | -0.009 | -0.119 | 0.039 | -0.024 | – | 0.13 | – | -0.102 | -0.074 | 0.035 | – | – | – | 0.023 | -0.076 | – | – | 0.01
CNN1 (UniProt P51911) | 0.22 | 0.008 | 0 | 0.031 | 0.04 | – | 0.049 | 0.009 | -0.002 | -0.07 | -0.305 | -0.023 | 0.018 | -0.125 | 0.168 | 0.108 | -0.008 | -0.052 | – | –
COMMD3-BMI1 (UniProt R4GMX3) | -0.032 | -0.109 | -0.02 | 0.046 | 0.141 | – | 0.435 | – | 0.003 | 0.076 | – | – | -0.062 | 0.109 | – | – | -0.012 | – | – | –
CA1 (UniProt E5RIF9) | – | – | – | – | – | – | – | – | – | – | – | -0.029 | – | – | – | – | -0.026 | – | -0.098 | -0.042
CD68 (UniProt P34810) | – | – | – | – | – | – | – | -0.003 | 0.039 | – | -0.106 | – | -0.33 | – | – | 0.07 | – | – | – | -0.091
CCNT2 (UniProt O60583) | -0.117 | 0.105 | -0.161 | -0.462 | – | -0.219 | 0.08 | -0.209 | -0.045 | 0.042 | 0.054 | – | 0.076 | 0.223 | 0.06 | -0.06 | -0.032 | -0.089 | -0.02 | –
CRLS1 (UniProt Q9UJA2) | 0.012 | 0.01 | -0.064 | 0.056 | -0.002 | – | -0.138 | 0.007 | 0.323 (active) | – | 0.027 | 0.06 | 0.151 | -0.005 | 0.012 | 0.017 | – | -0.051 | 0.101 | –
CCNL1 (UniProt Q9UK58) | – | – | – | – | – | – | – | 0.122 | – | – | -0.224 | – | – | – | – | -0.173 | – | – | – | –
CARD9 (UniProt Q9H257) | – | – | – | – | – | 0.085 | – | – | – | 0.37 | – | – | – | – | – | – | – | – | – | –
CDK19 (UniProt Q9BWU1) | -0.014 | -0.266 | 0.297 | 0.338 | -0.01 | -0.054 | -0.045 | 0.112 | -0.131 | -0.135 | -0.093 | -0.018 | -0.085 | 0.016 | -0.265 | 0.327 | 0.16 | -0.089 | 0.101 | –
C5orf30 (UniProt Q96GV9) | – | – | – | – | – | – | 0.152 | – | – | -0.191 | – | – | – | – | – | – | -0.051 | – | – | –
CNRIP1 (UniProt Q96F85) | – | -0.066 | -0.071 | 0.056 | – | 0.038 | -0.075 | -0.148 | – | – | 0.258 | – | – | – | – | -0.13 | 0.738 (active) | – | – | –
CCDC187, A0A1W2PQX5 | -0.106 | 0.318 | 0.027 | 0.104 | – | -0.056 | – | – | – | -0.147 | – | – | – | -0.042 | – | – | -0.048 | – | – | –
CFAP58 (UniProt Q5T655) | 0.009 | – | – | – | – | -0.046 | -0.108 | 0.127 | – | – | 0.028 | – | – | 0.018 | -0.357 | -0.008 | – | 0.392 | – | –
COX17 (UniProt Q14061) | 0.078 | -0.091 | -0.051 | -0.162 | 0.206 | -0.034 | – | 0.038 | -0.002 | 0.017 | -0.088 | 0.052 | 0.048 | -0.077 | – | 0.119 | -0.141 | – | 0.016 | –
CLCN5 isoform 2 (UniProt P51795) | 0.048 | -0.176 | 0.014 | -0.063 | 0.041 | -0.061 | – | – | – | – | – | 0.004 | – | 0.062 | 0.045 | – | – | -0.114 | -0.177 | –
COG2 (UniProt Q14746) | – | -0.169 | -0.006 | 0.133 | -0.074 | 0.245 | – | -0.035 | -0.07 | -0.513 | -0.487 | – | 0.138 | – | 0.101 | 0.248 | -0.031 | 0.34 | -0.051 | –
CFAP47 (UniProt Q6ZTR5) | – | – | – | – | – | – | 0.047 | – | – | 0.022 | – | -0.024 | – | – | -0.042 | – | -0.025 | -0.008 | -0.117 | 0.034
